Assay results from the supplement of paper PMC10849652.
The full data set covers some 7,900 targets. This sample favours those with a hit. About 0.6% of all pairs of compound and target were hits.

Tests used:
Test in all cases: log2 fold change, soluble protein after heating vs DMSO (PISA); higher = thermal stabilisation; K562 cells, 10 uM, 30 min; active = over 0.2 and 3.5 SD of the protein, either way, in both replicates (recomputed)
[1] = compound: CC1=C(C=C(C=C1)NC(=O)C2=CC(=CC=C2)C(C)(C)C#N)NC3=CC4=C(C=C3)N=CN(C4=O)C
In short: (§1)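 K562 cells at 2×10^6 cells/mL were given 10 μM compound for 30 min. Aliquots then went through 3 min of heating across 48°C-58°C, were pooled, and were extracted in PBS with 0.5% NP-40 at 4°C, and the supernatant after 21,000xg for 90 min was quantified by TMTpro 16plex LC-MS/MS with channel sums equalised. Thermal stability relative to control samples, from duplicates, is given as log2 fold change.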

[2] = compound: CC1=C(C=C(C=C1)NC(=O)C2=CC(=CC=C2)N(C)C)NC(=O)C3=CC=C(C=C3)O
In short: as §1

[3] = compound: CC1=CC=C(C=C1)SC2=C3C=C(SC3=CN=C2)C(=O)N
In short: as §1

[4] = compound: CC1=NC(=CC=C1)C2=C(N=C(N2)C(C)(C)C)C3=CC4=NC=CN=C4C=C3
In short: as §1

[5] = compound: CCCCN(Cc1ccc(C(=O)NO)cc1)C(=O)Nc1ccccc1 [Nexturastat A]
In short: as §1

[6] = compound: CCCS(=O)(=O)Nc1ccc(F)c(C(=O)c2c[nH]c3ncc(-c4ccc(Cl)cc4)cc23)c1F [vemurafenib]
In short: as §1

[7] = compound: CCCS(=O)(=O)Nc1ccc(F)c(C(=O)c2c[nH]c3ncc(Cl)cc23)c1F
In short: as §1

[8] = compound: CCCc1cc(C)[nH]c(=O)c1CNC(=O)c1cc(-c2ccnc(N3CCN(C)CC3)c2)cc2c1cnn2C(C)C
In short: as §1

[9] = compound: CCN(CC)Cc1ccc2cc(COC(=O)Nc3ccc(C(=O)NO)cc3)ccc2c1 [givinostat]
In short: as §1

[10] = compound: CCN(CCCOc1ccc2c(Nc3cc(CC(=O)Nc4cccc(F)c4)[nH]n3)ncnc2c1)CCOP(=O)(O)O [barasertib]
In short: as §1

[11] = compound: CC[C@@H]1C(=O)N(C)c2cnc(Nc3ccc(C(=O)N[C@H]4CC[C@H](N5CCN(CC6CC6)CC5)CC4)cc3OC)nc2N1C(C)C [volasertib]
In short: as §1

[12] = compound: CC[C@H](C)N1C=C(C2=C(C=C(C=C21)C3=CN=C(C=C3)N4CCNCC4)C(=O)NCC5=C(C=C(NC5=O)C)C)C
In short: as §1

[13] = compound: CC[C@H](C)[C@@H](C(=O)N[C@@H]([C@@H](C)O)C(=O)N[C@@H](CC(C)C)C(=O)[C@]1(CO1)C)NC(=O)[C@H]([C@@H](C)CC)N(C)C(=O)C [epoxomicin]
In short: as §1

[14] = compound: CCn1c(C(=O)N(C2CC2)C2CC2)cc2c3c(ncn3C)c(Nc3cc(C)n(C)n3)nc21
In short: as §1

[15] = compound: CCn1cc(-c2ccnc3[nH]c(-c4cccc(CN(C)C)c4)cc23)c(-c2ccc(NC(=O)N(C)C)cc2)n1
In short: as §1

[16] = compound: CN(C)CC(=O)Nc1ccc2[nH]c(=O)c3ccccc3c2c1
In short: as §1

[17] = compound: CN(CCOC1=CC=C(C=C1)C[C@H]2C(=O)NC(=O)S2)C3=CC=CC=N3 (racemic) [rosiglitazone]
In short: as §1

[18] = compound: CN1C2=C(C3=C1C(=O)N(N=C3)CC4=CC(=CC=C4)N)SC(=C2)S(=O)C
In short: as §1

[19] = compound: CN1CCC(CNc2ccc3ncc(-c4cccc(OC(F)(F)F)c4)n3n2)CC1
In short: as §1

[20] = compound: CC[C@@H]1C(=O)N(C)c2cnc(Nc3ccc(C(=O)NC4CCN(C)CC4)cc3OC)nc2N1C1CCCC1
In short: as §1

Measured: log2 fold change

PRKD2 isoform 3 (UniProt Q9BZL6)
Chain of UniProt Q9BZL6 (Q9BZL6 whole entry, looked up): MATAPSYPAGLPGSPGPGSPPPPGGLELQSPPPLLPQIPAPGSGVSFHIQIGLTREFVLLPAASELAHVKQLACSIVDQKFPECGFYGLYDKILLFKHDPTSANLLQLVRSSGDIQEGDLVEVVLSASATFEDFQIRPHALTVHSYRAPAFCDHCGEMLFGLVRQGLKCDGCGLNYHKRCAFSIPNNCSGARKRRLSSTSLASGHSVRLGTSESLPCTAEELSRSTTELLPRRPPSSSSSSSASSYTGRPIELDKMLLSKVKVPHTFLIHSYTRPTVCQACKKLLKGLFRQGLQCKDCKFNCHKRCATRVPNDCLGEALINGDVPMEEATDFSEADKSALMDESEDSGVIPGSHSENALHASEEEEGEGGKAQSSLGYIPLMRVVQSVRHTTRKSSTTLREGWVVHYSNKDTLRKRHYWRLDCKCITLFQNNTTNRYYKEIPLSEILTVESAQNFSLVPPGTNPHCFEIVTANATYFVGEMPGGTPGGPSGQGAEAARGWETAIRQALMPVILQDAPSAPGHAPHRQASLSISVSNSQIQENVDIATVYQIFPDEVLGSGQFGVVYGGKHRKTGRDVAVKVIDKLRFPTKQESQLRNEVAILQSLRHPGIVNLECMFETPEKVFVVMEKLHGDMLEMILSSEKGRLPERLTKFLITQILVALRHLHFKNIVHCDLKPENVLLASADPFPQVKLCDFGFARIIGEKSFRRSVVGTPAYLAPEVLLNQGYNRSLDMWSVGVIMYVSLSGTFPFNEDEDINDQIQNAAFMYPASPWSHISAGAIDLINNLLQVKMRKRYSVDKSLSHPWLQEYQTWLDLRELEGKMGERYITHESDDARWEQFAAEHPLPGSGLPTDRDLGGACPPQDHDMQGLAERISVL
active: [11] -0.674
inactive: [1] 0.296 | [2] -0.26 | [3] 0.117 | [4] 0.028 | [5] 0.006 | [6] 0.024 | [7] 0.058 | [8] 0.083 | [9] -0.009 | [10] 0.093 | [12] 0.149 | [13] 0.049 | [14] 0.005 | [15] -0.089 | [16] 0.042 | [17] 0.144 | [18] 0.056 | [19] -0.316

PKN1 isoform 2 (UniProt Q16512)
inactive: [1] 0.01 | [2] 0.002 | [3] 0.019 | [4] 0.014 | [5] 0.053 | [6] 0.023 | [7] 0.03 | [8] 0.022 | [9] 0.059 | [10] 0.03 | [20] 0.005 | [11] -0.105 | [12] 0.084 | [13] 0.014 | [14] -0.185 | [15] -0.038 | [16] 0.009 | [17] 0.06 | [18] -0.021
active: [19] -0.772

PI4K2B (UniProt Q8TCG2)
Chain of UniProt Q8TCG2 (Q8TCG2 whole entry, looked up): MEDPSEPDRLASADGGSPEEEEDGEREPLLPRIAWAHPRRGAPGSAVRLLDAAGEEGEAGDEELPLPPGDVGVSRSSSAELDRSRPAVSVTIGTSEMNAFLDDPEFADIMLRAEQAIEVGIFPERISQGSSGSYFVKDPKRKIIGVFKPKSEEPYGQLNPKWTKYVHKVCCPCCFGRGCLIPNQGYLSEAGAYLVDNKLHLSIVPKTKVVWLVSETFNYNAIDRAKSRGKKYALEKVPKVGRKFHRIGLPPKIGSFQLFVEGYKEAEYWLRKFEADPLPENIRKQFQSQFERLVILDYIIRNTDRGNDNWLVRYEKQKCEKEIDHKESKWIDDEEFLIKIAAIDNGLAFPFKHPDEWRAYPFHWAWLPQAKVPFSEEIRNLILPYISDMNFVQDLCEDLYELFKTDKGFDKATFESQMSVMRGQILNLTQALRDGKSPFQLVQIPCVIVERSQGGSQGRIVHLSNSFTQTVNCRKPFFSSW
inactive: [1] -0.082 | [2] -0.002 | [4] -0.013 | [6] 0.059 | [8] 0.144 | [9] 0.019 | [10] 0.146 | [20] -0.147 | [12] -0.039 | [14] -0.057 | [15] 0.045 | [16] -0.024 | [17] 0.004 | [18] 0.079 | [19] -0.1

PATL1 (UniProt Q86TB9)
Chain of UniProt Q86TB9 (Q86TB9 whole entry, looked up): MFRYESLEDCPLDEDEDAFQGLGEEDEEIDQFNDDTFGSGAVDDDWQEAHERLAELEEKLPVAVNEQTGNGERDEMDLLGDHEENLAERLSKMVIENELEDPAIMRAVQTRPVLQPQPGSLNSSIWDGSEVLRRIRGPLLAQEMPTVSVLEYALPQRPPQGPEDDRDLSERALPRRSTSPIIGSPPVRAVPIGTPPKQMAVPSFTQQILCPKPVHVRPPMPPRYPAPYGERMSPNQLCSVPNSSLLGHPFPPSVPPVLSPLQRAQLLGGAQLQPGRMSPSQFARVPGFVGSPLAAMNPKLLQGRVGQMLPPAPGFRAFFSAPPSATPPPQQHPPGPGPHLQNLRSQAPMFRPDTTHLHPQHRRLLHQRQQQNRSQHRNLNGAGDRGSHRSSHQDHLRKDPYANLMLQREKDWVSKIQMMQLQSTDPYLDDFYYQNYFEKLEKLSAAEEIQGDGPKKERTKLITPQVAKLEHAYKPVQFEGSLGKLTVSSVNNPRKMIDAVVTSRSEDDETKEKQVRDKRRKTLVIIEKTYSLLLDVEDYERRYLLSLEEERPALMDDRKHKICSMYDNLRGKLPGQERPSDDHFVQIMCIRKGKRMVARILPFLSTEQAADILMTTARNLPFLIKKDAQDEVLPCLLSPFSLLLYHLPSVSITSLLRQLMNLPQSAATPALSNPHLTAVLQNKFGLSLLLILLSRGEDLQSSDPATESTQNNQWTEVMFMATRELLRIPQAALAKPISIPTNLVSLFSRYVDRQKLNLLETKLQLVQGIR
inactive: [1] 0.038 | [2] 0.031 | [3] -0.025 | [4] -0.064 | [5] 0.123 | [6] -0.118 | [7] 0.005 | [8] 0.1 | [9] 0.039 | [10] 0.014 | [20] 0.109 | [11] 0.013 | [13] -0.041 | [14] -0.022 | [15] 0.051 | [16] 0.007 | [17] 0.078 | [18] 0.104
active: [19] -0.445

POGZ (UniProt Q7Z3K3)
Chain of UniProt Q7Z3K3 (Q7Z3K3 whole entry, looked up): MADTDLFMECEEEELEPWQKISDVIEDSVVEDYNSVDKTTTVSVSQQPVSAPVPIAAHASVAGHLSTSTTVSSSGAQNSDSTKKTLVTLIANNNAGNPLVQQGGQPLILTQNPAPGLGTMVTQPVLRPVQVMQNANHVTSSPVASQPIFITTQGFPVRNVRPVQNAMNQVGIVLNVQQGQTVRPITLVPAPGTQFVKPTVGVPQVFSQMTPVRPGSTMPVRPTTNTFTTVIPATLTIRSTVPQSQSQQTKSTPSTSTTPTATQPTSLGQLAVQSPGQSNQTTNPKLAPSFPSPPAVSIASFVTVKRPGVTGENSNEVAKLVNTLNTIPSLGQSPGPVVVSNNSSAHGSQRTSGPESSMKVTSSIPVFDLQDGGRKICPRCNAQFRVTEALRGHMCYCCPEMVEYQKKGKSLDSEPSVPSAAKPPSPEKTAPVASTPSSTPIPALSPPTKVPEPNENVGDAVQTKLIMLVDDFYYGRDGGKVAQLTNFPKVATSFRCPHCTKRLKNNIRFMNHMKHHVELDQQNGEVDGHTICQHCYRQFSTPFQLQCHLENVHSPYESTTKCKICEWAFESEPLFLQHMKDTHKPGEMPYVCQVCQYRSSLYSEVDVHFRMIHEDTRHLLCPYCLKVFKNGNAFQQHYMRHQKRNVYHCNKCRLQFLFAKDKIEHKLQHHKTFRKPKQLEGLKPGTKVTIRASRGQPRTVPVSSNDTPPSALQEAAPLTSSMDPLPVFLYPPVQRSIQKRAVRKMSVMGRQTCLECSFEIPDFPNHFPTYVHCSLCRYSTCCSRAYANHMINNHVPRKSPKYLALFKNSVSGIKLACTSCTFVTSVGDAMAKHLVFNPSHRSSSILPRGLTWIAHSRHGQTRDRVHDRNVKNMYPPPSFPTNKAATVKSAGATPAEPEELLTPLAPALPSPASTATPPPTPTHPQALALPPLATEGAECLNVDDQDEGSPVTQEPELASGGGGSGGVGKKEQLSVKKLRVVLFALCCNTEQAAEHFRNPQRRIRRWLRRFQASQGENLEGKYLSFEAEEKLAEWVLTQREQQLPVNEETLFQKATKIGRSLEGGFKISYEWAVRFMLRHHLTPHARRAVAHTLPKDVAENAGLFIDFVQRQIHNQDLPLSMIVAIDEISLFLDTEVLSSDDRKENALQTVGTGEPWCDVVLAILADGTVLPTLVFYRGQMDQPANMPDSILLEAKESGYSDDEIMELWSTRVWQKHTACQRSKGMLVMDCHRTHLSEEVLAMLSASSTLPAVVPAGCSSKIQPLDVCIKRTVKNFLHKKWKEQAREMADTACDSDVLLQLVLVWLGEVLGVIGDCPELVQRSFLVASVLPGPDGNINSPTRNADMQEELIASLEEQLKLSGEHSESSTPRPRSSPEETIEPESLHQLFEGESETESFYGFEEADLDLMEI
inactive: [1] 0.037 | [2] -0.025 | [3] 0.028 | [4] 0.008 | [5] -0.127 | [6] 0.122 | [7] -0.024 | [9] -0.142 | [20] -0.077 | [11] -0.293 | [13] 0.08 | [14] -0.088 | [15] -0.192 | [16] 0.07 | [18] 0.006 | [19] 0.063

POLR2C (UniProt P19387)
inactive: [1] -0.097 | [2] -0.058 | [3] 0.038 | [4] -0.011 | [5] 0.126 | [6] 0.021 | [7] 0.066 | [8] -0.005 | [9] 0.042 | [10] 0.022 | [20] 0.059 | [11] -0.187 | [12] 0.017 | [13] 0.075 | [14] -0.035 | [16] 0.006 | [17] 0.042 | [18] -0.04

POLR3D (UniProt P05423)
Chain of UniProt P05423 (P05423 whole entry, looked up): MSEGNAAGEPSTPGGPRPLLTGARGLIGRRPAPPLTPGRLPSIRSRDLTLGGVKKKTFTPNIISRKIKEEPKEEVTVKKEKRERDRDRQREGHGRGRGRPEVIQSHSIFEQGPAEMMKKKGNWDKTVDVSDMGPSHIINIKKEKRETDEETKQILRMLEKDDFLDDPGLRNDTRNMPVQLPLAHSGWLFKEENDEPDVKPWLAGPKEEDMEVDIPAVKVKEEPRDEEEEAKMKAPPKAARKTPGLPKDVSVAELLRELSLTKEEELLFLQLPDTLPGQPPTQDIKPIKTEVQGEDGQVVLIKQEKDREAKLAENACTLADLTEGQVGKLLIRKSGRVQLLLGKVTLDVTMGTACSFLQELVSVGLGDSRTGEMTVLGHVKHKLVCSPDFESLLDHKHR
inactive: [1] -0.078 | [2] 0.014 | [3] -0.01 | [4] -0.023 | [5] 0.153 | [6] 0.03 | [7] 0.055 | [8] 0.104 | [9] 0.065 | [10] 0.098 | [12] 0.107 | [13] -0.066 | [14] -0.06 | [15] 0.032 | [16] 0.018 | [17] -0.005 | [18] 0.61 | [19] -0.035
active: [11] -0.394

PARP16 isoform 3 (UniProt Q8N5Y8)
Chain of UniProt Q8N5Y8 (Q8N5Y8 whole entry, looked up): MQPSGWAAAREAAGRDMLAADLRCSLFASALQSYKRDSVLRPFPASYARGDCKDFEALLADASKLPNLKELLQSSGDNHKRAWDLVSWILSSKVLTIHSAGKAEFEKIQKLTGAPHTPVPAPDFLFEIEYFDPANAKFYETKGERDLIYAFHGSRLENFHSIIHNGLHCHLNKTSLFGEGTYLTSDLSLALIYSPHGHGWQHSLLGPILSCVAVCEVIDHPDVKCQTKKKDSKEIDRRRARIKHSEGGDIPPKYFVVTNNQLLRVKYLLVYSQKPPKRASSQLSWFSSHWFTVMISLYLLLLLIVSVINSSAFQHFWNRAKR
inactive: [1] 0.066 | [4] 0 | [5] 0.022 | [6] -0.06 | [7] 0.132 | [8] -0.016 | [9] 0.04 | [10] 0.032 | [20] 0.103 | [11] -0.025 | [12] 0.067 | [13] 0.029 | [14] 0.006 | [16] 0.061 | [17] 0.09 | [18] -0.008 | [19] 0.096
active: [3] 0.298 | [15] -0.252

PNPLA4 (UniProt P41247)
Chain of UniProt P41247 (P41247 whole entry, looked up): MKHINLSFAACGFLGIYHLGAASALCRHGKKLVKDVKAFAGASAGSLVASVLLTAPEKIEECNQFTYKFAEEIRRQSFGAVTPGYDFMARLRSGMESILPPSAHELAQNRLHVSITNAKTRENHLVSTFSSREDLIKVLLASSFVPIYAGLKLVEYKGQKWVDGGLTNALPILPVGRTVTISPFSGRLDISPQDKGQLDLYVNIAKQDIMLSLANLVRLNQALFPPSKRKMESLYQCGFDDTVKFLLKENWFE
inactive: [1] 0.418 | [2] -0.04 | [3] 0.409 | [4] 0.273 | [6] -0.093 | [7] -0.025 | [8] -0.277 | [10] 0.042 | [20] -0.152 | [11] -0.093 | [12] -0.039 | [14] -0.083 | [16] -0.004 | [17] -0.081 | [18] 0.126
active: [9] 1.1
